Results taken from PubChem BioAssay (NCATS).
Several values for one entry are separate records, joined by “and”; a condition that tells them apart may be missing. Equal entries are not always repeated. A number with no mark means an inactive call. Inconclusive results are not listed. A call without a number means that no potency is given here. Activity calls are given as the source filed them. Unless noted, calls come from the whole dose curve; as a rule, active = well fitted curve in the direction sought with a large enough effect; inconclusive = small, poorly fitted or top-dose-only effect, or another doubt; inactive = no such curve, though single readings can be large; an effect the other way counts as inactive or inconclusive.

Columns and labels:
[1] = Cell Viability - BJ (AID 421; calls by dose curve;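 note: potency is the fitted concentration of half-maximal effect; cells exposed to compound for 40 hours at 37 °C before readout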); conditions: BJ fibroblast viability, qHTS
Outline: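 Luminescent ATP signal (CellTiter-Glo, 20 min at room temperature) served as the read-out of viable BJ cells after 40 hours of compound treatment. Responses were scaled between DMSO and 100 uM tamoxifen, and AC50 values were obtained by Hill modeling.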

[2] = Cell Viability - Jurkat (AID 426;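 active = dose-dependent loss of cell ATP signal giving a full or clear fitted curve, ranked by lower potency value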;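 note: potency is the fitted concentration of half-maximal effect; cells exposed to compound for 40 hours at 37 °C before ATP read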); conditions: qHTS
Outline: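 Cytotoxicity taken as drop in cellular ATP (CellTiter-Glo luminescence, 20 min room temperature) after 40 hr, 37C treatment of 5000 Jurkat Clone E6-1 cells per well; concentration-response fitted with Hill equation for AC50.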

[3] = Cell Viability - Hek293 (AID 427;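 active = compounds whose dose-response curve shows a full or clear partial loss of cell viability, called from curve shape rather than a numeric limit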;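 note: potency is the fitted concentration of half-maximal effect; cells exposed to compound for 40 hours at 37 °C before reading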); conditions: qHTS
Outline: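 Luminescent ATP read-out (CellTiter-Glo, 20 min RT) after 40 hr compound exposure at 37 °C in complete medium. Signal normalized to DMSO (basal) and 100 uM tamoxifen (100% inhibition); concentration-response fitted with the standard Hill equation to give AC50.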

[4] = Cell Viability - HepG2 (AID 433; calls by dose curve;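 note: potency is the fitted concentration of half-maximal effect; potency for ATP loss meaning cytotoxicity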); conditions: qHTS
Outline: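 ATP luminescence (CellTiter-Glo) after 40 h compound exposure, 37 °C, HepG2, 1500 cells/well, complete medium. Normalized: DMSO = basal, 100 uM tamoxifen = 100% inhibition. AC50 via standard Hill equation.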

[5] = Cell Viability - MRC5 (AID 434; calls by dose curve;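 note: potency is the fitted concentration of half-maximal effect; cells exposed to compound for 40 hours at 37 °C; potency reflects cytotoxicity seen as loss of intracellular ATP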); conditions: MRC5 lung fibroblast viability, qHTS
Outline: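 AC50 values come from Hill-equation fits of intracellular ATP loss, measured by CellTiter-Glo luminescence. Normal lung fibroblasts (MRC5) had 40 hr compound treatment at 37 C, normalized between DMSO and 100 uM tamoxifen.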

[6] = Cell Viability - SK-N-SH (AID 435; calls by dose curve; note: potency is the fitted concentration of half-maximal effect); conditions: SK-N-SH neuroblastoma cell viability qHTS
Outline: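 CellTiter-Glo ATP luminescence, 20 min RT read; cells pre-plated 5 hr, compound 40 hr at 37 °C, 1500 cells/well, complete medium. Normalized DMSO = 0, 100 uM tamoxifen = 100% inhibition; Hill-fit AC50.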

[7] = Cell Viability - HUV-EC-C (AID 542); conditions: HUV-EC-C endothelial cell viability, qHTS; series mostly up to 92.2 µM; note: nearly all actives have a fitted effect of over 35% in size
Outline: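 CellTiter-Glo luminescence measured ATP loss in HUV-EC-C cells (1000/well) after 40 hr compound exposure at 37 °C, in complete culture medium. Concentration-response data were Hill-fitted to give AC50.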

[8] = Cellular Toxicity (caspase-3) HepG2 (AID 654); conditions: HepG2 caspase-3 activation, luminescence, 0% = DMSO only, 100% = tamoxifen; series mostly up to 92.2 µM;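 note: cells exposed to compound for 16 hours before reading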
Outline: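 Caspase 3/7 activation is measured as a luminescence increase (aminoluciferin substrate) after 16 h compound exposure of human hepatocarcinoma HepG2 cells. AC50 values are Hill fits, scaled between DMSO baseline and 100 uM tamoxifen stimulation.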

[9] = Cellular Toxicity (caspase-3) SK-N-SH (AID 661); conditions: SK-N-SH caspase-3 activation, qHTS; series mostly up to 91.7 µM;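 note: cells exposed to compound for 16 hours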
Outline: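 Caspase 3/7 activation was read by luminogenic substrate cleavage after 16 hour treatment of SK-N-SH cells. Signal was scaled between DMSO and 10 uM staurosporine, and concentration-response data were fitted with the Hill equation for AC50.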

[10] = Cellular Toxicity (caspase-3) N2a (AID 665); conditions: N2a cells, luminescence, normalized: DMSO 0%, 10 µM staurosporine 100%; series mostly up to 92.2 µM;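 note: compound exposure lasted 16 h at 37 °C before readout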
Outline: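 Caspase-3/7 activation measured as luminescence from Caspase-Glo reagent (1 h, room temperature) after 16 h compound exposure of mouse N2a cells. AC50 values from Hill-equation concentration-response, scaled between DMSO and 10 uM staurosporine.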

[11] = Cellular Toxicity (caspase-3) NIH 3T3 (AID 666); conditions: NIH 3T3 caspase-3 activation, apoptosis/toxicity; series mostly up to 92.2 µM
Outline: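 Caspase-Glo 3/7 luminescence reported caspase activation in 1000 NIH 3T3 cells/well after 16 h compound exposure at 37 C. DMSO set basal and 100 uM tamoxifen set 100% stimulation; concentration-response modeled with the Hill equation for AC50.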

[12] = Cellular Toxicity (caspase-3) Renal Proximal Tubule (AID 667); conditions: renal proximal tubule cells; series mostly up to 91.7 µM;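 note: cells exposed to compound for 16 hours at 37 °C before detection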
Outline: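 Luminescent caspase 3/7 signal from peptide-aminoluciferin cleavage measures apoptosis in freshly isolated rat kidney proximal tubule cells after 16 h compound exposure. Concentration-response data are normalized to DMSO and 10 uM staurosporine, and AC50 values come from Hill equation fits.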

[13] = MultiTox-Fluor Cytotoxicity Assay - LYMP1-003 - Dead Cells (AID 961); conditions: LYMP1-003 lymphoblastoid cells, dead-cell protease fluorescence; series mostly up to 92.2 µM; note: nearly all actives have a fitted effect of over 70% in size
Outline: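 Human lymphoblastoid LYMP1-003 cells (2500/well) were treated with compounds for 16 hr at 37 C in complete medium. Dead-cell protease release was read by bis-AAF-R110 fluorescence (Ex/Em 485/520). AC50 came from Hill fits, normalized to DMSO and 15 uM tetraoctylammonium bromide.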

[14] = Cell Viability - LYMP2-007 (AID 979); conditions: LYMP2-007 lymphoblastoid cell viability; series mostly up to 92.2 µM;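 note: cells exposed to compound for 24 h before reading; nearly all actives have a fitted effect of over 60% in size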; note: potency is the fitted concentration of half-maximal effect
Outline: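 AC50 values come from Hill-equation fits of luminescent intracellular ATP (CellTiter-Glo, 30 min, room temperature) following 24 h compound exposure at 37 C. Cells: LYMP2-007 lymphoblastoid line, 2500 per well, in complete culture medium.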

[15] = Cell Viability - LYMP1-002 - Assay at 24 hr (AID 993); conditions: LYMP1-002 lymphoblastoid cells viability; series mostly up to 92.2 µM
Outline: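 qHTS cytotoxicity at 24 h: CellTiter-Glo ATP luminescence in lymphoblastoid line LYMP1-002 incubated with compound at 37 °C. Concentration-response modeled with the Hill equation for AC50; tetraoctylammonium bromide served as positive control.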

[16] = qHTS Assay for Identification of Small Molecule Inducers of Hypoxia Response (AID 2120; active = well fitted curve in the direction sought with a large enough effect in the signal ratio, with a control signal flat, not every such curve was filed as active; the % refers to the signal ratio); conditions: hypoxia response reporter cells, beta-lactamase ratio readout; series mostly up to 104 µM
Outline: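 Reporter induction read as the CCF4 blue/green (460nm/530nm) emission ratio after 2.5 h dye loading at room temperature. ME-180 HRE-beta-lactamase cells received titrated compounds for 17 h at 37 degrees Celsius; AC50 values derived.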

[17] = target: Peroxisome proliferator-activated receptor alpha (Homo sapiens) (UniProt Q07869); assay: qHTS assay for small molecule agonists of the peroxisome proliferator-activated receptor alpha (PPARalpha) signaling pathway (AID 651778); conditions: PathHunter PPARalpha complementation, chemiluminescence, 6 h; active compounds read high
Chain of Peroxisome proliferator-activated receptor alpha (Homo sapiens) (Q07869 whole entry, looked up): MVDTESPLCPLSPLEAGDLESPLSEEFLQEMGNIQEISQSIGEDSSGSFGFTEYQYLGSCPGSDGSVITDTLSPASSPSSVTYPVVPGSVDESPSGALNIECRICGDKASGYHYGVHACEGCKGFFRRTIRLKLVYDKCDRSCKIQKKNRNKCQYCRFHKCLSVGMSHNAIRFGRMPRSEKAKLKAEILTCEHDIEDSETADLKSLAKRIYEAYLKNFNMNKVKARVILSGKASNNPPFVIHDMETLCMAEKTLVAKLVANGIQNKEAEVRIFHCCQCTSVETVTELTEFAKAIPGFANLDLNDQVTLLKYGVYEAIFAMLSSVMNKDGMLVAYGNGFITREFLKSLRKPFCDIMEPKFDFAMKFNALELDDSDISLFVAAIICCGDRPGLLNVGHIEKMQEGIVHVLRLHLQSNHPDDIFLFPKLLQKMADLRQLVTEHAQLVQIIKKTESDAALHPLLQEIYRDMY
Outline: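 Chemiluminescence from complemented enzyme reported PPARalpha activation in cells after 6 hr of compound treatment at 37 C. The detection reagent was incubated for 60 min at room temperature, and compounds were scored as agonists.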

[18] = qHTS assay for small molecule agonists of the antioxidant response element (ARE) signaling pathway measured by Nrf2-dependant transcriptional activity - cell viability counter screen (AID 720653; active = well fitted curve in the direction sought with a large enough effect in the repeat runs; an effect the other way counts as inactive or inconclusive); conditions: ARE-bla HepG2 viability, CellTiter-Glo ATP luminescence, 16 h; active compounds read low
Outline: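 Cytotoxicity counter screen: intracellular ATP quantified by CellTiter-Glo luminescence in the same ARE-bla HepG2 plates, after 16 h compound exposure and a 2 h beta-lactamase substrate step.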

[19] = qHTS assay for cell viability of HEK293 cells (AID 743288); conditions: ATP luminescence (CellTiter-Glo), 18 h, active compounds read low; note: nearly all actives have a fitted effect of over 50% in size
Outline: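 ATP luminescence (CellTiter-Glo) reports metabolically competent cell number after parental HEK293 cells, 2,000/well, were treated with DMSO-dissolved compounds for 18 h at 37 C; reagent incubation 30 min, room temperature.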

[20] = qHTS assay for cell viability of the p53RE-bla HCT-116 cell line (AID 743292); conditions: p53RE-bla HCT-116 viability, ATP luminescence, 16 h; series mostly up to 95 µM; note: nearly all actives have a fitted effect of over 55% in size
Outline: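 Intracellular ATP of p53RE-bla HCT-116 cells measured by luciferase luminescence following 16 h compound incubation at 37 C; DMSO-only wells served as vehicle controls.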

SMILES	Potency [1]	Potency [2]	Potency [3]	Potency [4]	Potency [5]	Potency [6]	Potency [7]	outcome [8]	Potency [9]	outcome [10]	Potency [11]	outcome [12]	Potency [13]	Potency [14]	Potency [15]	Potency [16]	max response [17]	max response [18]	max response [19]	Potency [20]
CCNCC	> 92 µM	> 92 µM	> 92 µM	> 92 µM	> 92 µM	> 92 µM	inactive	inactive	inactive	inactive	inactive	inactive	inactive	inactive	inactive	inactive	7.15%	14.5%	7.41%	inactive
ClCCOCOCCCl	> 92 µM	> 92 µM	> 92 µM	> 92 µM	> 92 µM	> 92 µM	inactive	inactive	inactive	inactive	inactive	inactive	inactive	inactive	inactive	inactive	-0.0658%	-12.6%	-1.26%	inactive
Cc1cnc[nH]1	> 92 µM	> 92 µM	> 92 µM	> 92 µM	> 92 µM	> 92 µM	inactive	inactive	inactive	inactive	inactive	inactive	inactive	inactive	inactive	inactive	-0.863%	-3.19%	-9.96%	inactive
OC[P+](CO)(CO)CO	> 92 µM	31.3 µM	> 92 µM	> 92 µM	> 92 µM	> 92 µM	inactive	inactive	inactive	inactive	inactive	inactive	inactive	15.8 µM (active)	inactive	inactive	-6.87% and -1.39%	-17.6% and -11.9%	-13.3%	inactive
O=NN1CCCCC1	> 92 µM	> 92 µM	> 92 µM	> 92 µM	> 92 µM	> 92 µM	inactive	inactive	inactive	inactive	inactive	inactive	inactive	inactive	inactive	inactive	-3.04%	-0.59%	-2.6%	inactive
O=C(O)C(Cl)(Cl)Br	> 92 µM	> 92 µM	> 92 µM	> 92 µM	> 92 µM	> 92 µM	inactive	inactive	inactive	inactive	inactive	inactive	inactive	inactive	inactive	inactive	-5.37%	-4.89%	5.15%	inactive
COC(=O)c1ccccc1N	> 92 µM	> 92 µM	> 92 µM	> 92 µM	> 92 µM	> 92 µM	inactive	inactive	inactive	inactive	inactive	inactive	inactive	inactive	inactive	inactive	-6.67%	-7.9%	-4.36%	inactive
C=CC=O	> 92 µM	> 92 µM	> 92 µM	> 92 µM	> 92 µM	> 92 µM	inactive	inactive	inactive	inactive	inactive	inactive	inactive	inactive	inactive	inactive	-5.14%	9.03%	-14.3%	inactive
Nc1ccc(-c2ccc(N)cc2)cc1	> 92 µM	> 92 µM	> 92 µM	> 92 µM	> 92 µM	> 92 µM	inactive	inactive	inactive	inactive	inactive	inactive	inactive	inactive	inactive	inactive	-0.279%	-3.71%	2.98%	inactive
C=CC#N	> 92 µM	> 92 µM	> 92 µM	> 92 µM	> 92 µM	> 92 µM	inactive	inactive	inactive	inactive	inactive	inactive	inactive	inactive	inactive	inactive	-1.02%	7.55%	-18.6%	inactive
CCOP(=O)(OCC)OCC	> 92 µM	> 92 µM	> 92 µM	> 92 µM	> 92 µM	> 92 µM	inactive	inactive	inactive	inactive	inactive	inactive	inactive	inactive	inactive	inactive	0.636% and -0.566%	-1.09% and -8.89%	5.7% and 3.95%	inactive
c1ccc(C2CO2)cc1 (stereo not given)	> 92 µM	> 92 µM	> 92 µM	> 92 µM	> 92 µM	> 92 µM	inactive	inactive	inactive	inactive	inactive	inactive	inactive	inactive	inactive	inactive	0.189%	-5.33%	-9.74%	inactive
NC1CCC(CC2CCC(N)CC2)CC1 (stereo not given)	> 92 µM	> 92 µM	> 92 µM	> 92 µM	> 92 µM	> 92 µM	inactive	inactive	inactive	inactive	inactive	inactive	inactive	inactive	inactive	inactive	-7.49% and -0.343%	-9.14% and 3.44%	7.87% and 2.31%	inactive
O=Cc1ccc(Cl)cc1Cl	> 92 µM	> 92 µM	> 92 µM	> 92 µM	> 92 µM	> 92 µM	inactive	inactive	inactive	inactive	inactive	inactive	inactive	inactive	inactive	inactive	-4.79%	1.04%	-8.13%	inactive
C=CC(=O)OCCN(C)C	> 92 µM	> 92 µM	> 92 µM	> 92 µM	> 92 µM	> 92 µM	inactive	inactive	inactive	inactive	inactive	inactive	inactive	inactive	inactive	inactive	10.1%	5.35%	-6.86%	inactive
CCBr	> 92 µM	> 92 µM	> 92 µM	> 92 µM	> 92 µM	> 92 µM	inactive	inactive	inactive	inactive	inactive	inactive	inactive	inactive	inactive	inactive	-2.39%	-4.15%	-3.34%	inactive
O=[N+]([O-])c1cc(Cl)c(Cl)cc1Cl	> 92 µM	> 92 µM	> 92 µM	> 92 µM	> 92 µM	> 92 µM	inactive	inactive	inactive	inactive	inactive	inactive	inactive	inactive	inactive	inactive	-8.71%	-7.17%	-3.86%	inactive
c1ccc(OCC2CO2)cc1 (stereo not given)	> 92 µM	> 92 µM	> 92 µM	> 92 µM	> 92 µM	> 92 µM	inactive	inactive	inactive	inactive	inactive	inactive	inactive	inactive	inactive	inactive	-5.02%	0.104%	5.64%	inactive
COC(=O)Nc1cccc(OC(=O)Nc2cccc(C)c2)c1	> 92 µM	> 92 µM	> 92 µM	> 92 µM	> 92 µM	> 92 µM	inactive	inactive	inactive	inactive	inactive	inactive	inactive	inactive	inactive	inactive	-6.94%	-11.1%	-7.47%	inactive
CCCCC#N	> 92 µM	> 92 µM	> 92 µM	> 92 µM	> 92 µM	> 92 µM	inactive	inactive	inactive	inactive	inactive	inactive	inactive	inactive	inactive	inactive	-3.73%	-5.38%	2.15%	inactive
